Assay [1] in a line: qHTS assay to identify small molecule agonists of the vitamin D receptor (VDR) signaling pathway - cell viability counter screen (AID 743224). Also: nearly all actives have a fitted effect of over 50% in size. Also: potency is read from the fitted curve at half-maximal effect. Summed up:
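Counter screen run in the same wells as the VDR-bla reporter assay: CellTiter-Glo luminescence, 30 min at room temperature, after 16 h compound treatment at 37C of cells pre-plated for 4 h.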
(In general: Quantitative high-throughput screening tests each substance at several concentrations.)

A short description of assay [2]: qHTS assay to identify small molecule antagonists of the vitamin D receptor (VDR) signaling pathway - cell viability counter screen (AID 743225). Also: nearly all actives have a fitted effect of over 50% in size. Summed up:
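Cells (VDR-UAS-bla HEK 293T) are plated, rested 4 h at 37C, dosed with compound and 3 nM final 1-alpha,25-dihydroxy vitamin D3, and incubated 16 h. Viability is taken from CellTiter-Glo luminescence in the reporter wells.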

Assay [3] can be described thus: qHTS assay to identify small molecule agonists of the endoplasmic reticulum stress response signaling pathway - cell viability counter screen (AID 1159517; calls by dose curve; also: series mostly up to about 61 µM; nearly all actives have a fitted effect of over 50% in size). Summed up: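 In parallel with the ESRE reporter read, cytotoxicity was scored by CellTiter-Glo luminescence (30 min, room temperature) on HeLa ESRE-bla cells dosed for 5 hr.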
Assay [4] in a line: qHTS assay to identify small molecule antagonists of the retinoid-related orphan receptor gamma (ROR-gamma) signaling pathway - cell viability counter screen (AID 1159520). Also: nearly all actives have a fitted effect of over 50% in size. Also: potency is read from the fitted curve at half-maximal effect. A digest of the protocol:
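Tet-on ROR gamma CHO cells were given compounds for 2 hr, then doxycycline hyclate at 1 uM final, and incubated 16 hr at 37 C. Viability was measured as ATP content by CellTiter-Glo luminescence.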

The target in assay [5] is Nuclear receptor ROR-gamma (Homo sapiens) (UniProt P51449). The assay can be described thus: qHTS assay to identify small molecule antagonists of the retinoid-related orphan receptor gamma (ROR-gamma) signaling pathway (AID 1159521; also: nearly all actives have a fitted effect of over 50% in size; also: potency is read from the fitted curve at half-maximal effect). A digest of the protocol:
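RORγ antagonism is scored from reduced reporter luminescence in Tet-on CHO cells. Induction used 1 uM final doxycycline hyclate for 16 h at 37 C, following a 2 h compound exposure.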

Assay [6] in a line: qHTS assay to identify small molecule agonists of the AP-1 signaling pathway - cell viability counter screen (AID 1159525; calls by dose curve; also: nearly all actives have a fitted effect of over 55% in size). Summed up:
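Same-well cytotoxicity counter screen of the Tox21 10K library in ME-180 cells. The readout is ATP-dependent luminescence after 5 h compound treatment. Data are normalised to DMSO and tetra n-octyl ammonium bromide controls.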

Assay [7] is described as follows: qHTS assay to identify small molecule agonists of the AP-1 signaling pathway (AID 1159526; calls by dose curve).
The target of assay [8] is Retinoic acid receptor RXR-alpha (Homo sapiens) (UniProt P19793). In words: qHTS assay to identify small molecule agonists of the RXR signaling pathway (AID 1159527; calls by dose curve; also: nearly all actives have a fitted effect of over 35% in size). Summed up: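 qHTS of the Tox21 10K library in GeneBLAzer RXR-alpha HEK 293T cells carrying a beta-lactamase reporter […]; 16 hr treatment, 9-cis retinoic acid as agonist control, FRET read-out.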
Chain of Retinoic acid receptor RXR-alpha (Homo sapiens) (P19793 whole entry, looked up): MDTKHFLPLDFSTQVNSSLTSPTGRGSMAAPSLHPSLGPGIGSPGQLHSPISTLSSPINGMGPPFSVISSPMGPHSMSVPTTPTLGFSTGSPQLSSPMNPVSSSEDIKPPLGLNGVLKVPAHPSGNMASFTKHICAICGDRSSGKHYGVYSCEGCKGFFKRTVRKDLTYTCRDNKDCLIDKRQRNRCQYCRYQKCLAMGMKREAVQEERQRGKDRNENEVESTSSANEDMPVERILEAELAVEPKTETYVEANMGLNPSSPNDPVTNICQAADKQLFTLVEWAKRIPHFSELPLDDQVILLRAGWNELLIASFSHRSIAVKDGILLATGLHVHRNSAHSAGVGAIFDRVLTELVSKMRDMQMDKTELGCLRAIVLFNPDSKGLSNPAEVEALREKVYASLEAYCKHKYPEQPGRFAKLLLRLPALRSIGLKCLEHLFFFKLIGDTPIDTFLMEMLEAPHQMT

The nature of assay [9]: qHTS assay to identify small molecule agonists of the RXR signaling pathway - cell viability counter screen (AID 1159529). A digest of the protocol:
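Cell viability is measured by CellTiter-Glo luminescence, 30 min at room temperature, in wells already read for beta-lactamase. Engineered HEK 293T cells (RXR-alpha-UAS-bla) are dosed 16 hr at 37 C. Tetraoctyl ammonium bromide serves as positive control.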

The nature of assay [10]: qHTS assay to identify small molecule antagonists of the retinoid acid receptor (RAR) signaling pathway - cell viability counter screen (AID 1159551). Also: nearly all actives have a fitted effect of over 35% in size. Summed up: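 Cytotoxicity counter screen: ATP content quantified by CellTiter-Glo luminescence in C3RL4 cells treated 6 hr at 37 C with compound and retinol (1 uM final). Cells plated at 1,000/well and cultured overnight before dosing.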

Assay [11] can be described thus: qHTS assay to identify small molecule antagonists of the retinoic acid receptor (RAR) signaling pathway (AID 1159552; also: nearly all actives have a fitted effect of over 50% in size). Summed up: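 Quantitative HTS in C3RL4 RARE-luciferase reporter cells. Compounds were added with 1 uM (final) retinol; luminescence was read after 6 hr.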
A short description of assay [12]: qHTS assay to identify small molecule agonists of the retinoic acid receptor (RAR) signaling pathway (AID 1159553). Also: potency is read from the fitted curve at half-maximal effect. A digest of the protocol: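 Luminescence was measured 30 min after luciferase reagent addition at room temperature. Before that, C3RL4 reporter cells (1,000 per well, plated overnight) were treated with compound for 6 hr at 37 C and 5% CO2.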
The nature of assay [13]: qHTS assay to identify small molecule agonists of the endoplasmic reticulum stress response signaling pathway (AID 1159516; active = well fitted activation curve with a large enough effect in the signal ratio in the repeat runs, not every such curve was filed as active; the % refers to the signal ratio). Summed up: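 Ratiometric FRET readout (405 nm excitation; 460 and 530 nm emission) of a beta-lactamase gene driven by the ER stress response element, after 2 hr substrate loading. HeLa ESRE-bla cells were seeded overnight and treated with compounds for only 5 hr at 37 C.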

Assay [14] can be described thus: qHTS assay to identify small molecule agonists of the NFkB signaling pathway - cell viability counter screen (AID 1159515; calls by dose curve; also: series mostly up to about 61 µM; nearly all actives have a fitted effect of over 55% in size). Summed up: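 Read by CellTiter-Glo luminescence (30 min, room temperature) in the wells also used for the beta-lactamase FRET read. ME-180 NFkB-bla cells at 2,000 per well were plated overnight, then exposed to compound for 5 hr at 37 C.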

The nature of assay [15]: qHTS assay to identify small molecule antagonists of the estrogen related receptor (ERR) signaling pathway - cell viability counter screen (AID 1224818).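 Also: series mostly up to about 46 µM; viability measured after 17.5 h of compound exposure.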 A digest of the protocol:
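Cytotoxicity counter screen: fluorescence from CellTiter-Fluor, added after 17.5 h compound exposure at 37 C and read 30 min later. ERR cell line seeded at 2,000 cells/well, preincubated 6 h before dosing.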

A short description of assay [16]: qHTS assay to identify small molecule antagonists of the estrogen related receptor signaling pathway with the pleiotropic PPARgamma coactivator (PGC) cell viability counter screen (AID 1224822; also: series mostly up to about 46 µM). Summed up:
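Viability counter-screen read by fluorescence intensity after 30 min with CellTiter-Fluor at 37 C; PGC/ERR reporter cells were exposed to compounds for 17.5 h at 37 C following a 6 h preincubation.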

The values below come from PubChem BioAssay (Tox21).

Values joined by “and” are separate entries in the source; they are usually repeats but may differ in a detail not shown here. Equal entries are not always repeated. Results filed as inconclusive are left out. Where a structure was tested more than once in an assay, its records may differ in their call. Active and inactive are the calls of the source. Unless noted, calls follow the shape of the dose curve; as a rule, active = well fitted curve in the direction sought with a large enough effect in the repeat runs; inconclusive = weak or mixed curves; inactive = no such curve, though single readings can be large; an effect the other way counts as inactive or inconclusive.

Turning to `CCCCC(CC)COC(=O)/C=C\C(=O)OCC(CC)CCCC` (stereo not given), the Potency entry in assay [1], in assay [2], in assay [3], in [4], in [5] and in [6] was “inactive” throughout. Further, the Potency entry in assay [7], in [8], in [9], in assay [10], in [11] and in assay [12] was “inactive” in each case.
`O=S(=O)(Oc1ccc(Cl)cc1Cl)c1ccccc1`: the Potency result in assay [1], in [2], in [3], in assay [4], in [5] and in assay [6] was “inactive” each time. Further, the Potency result in assay [7], in assay [9], in assay [10] and in assay [11] was “inactive” each time. Also, the result in [13] was inactive. The Potency in [12] is 68.6 µM (active).
On to `CC1COc2ccccc2N1C(=O)C(Cl)Cl` (stereo not given), for which the Potency entry in assay [1], in [2], in [3], in assay [4], in assay [7] and in [9] was “inactive” each time. Also, the Potency result in assay [10] was “inactive”. In assay [5], the Potency is 61 µM (active) and 48.5 µM (active).
For `C=CC(=O)OCCCCCCCC(C)C`, the Potency entry in assay [1], in assay [2], in assay [3], in assay [4], in assay [5] and in [7] was “inactive” in each case. The Potency result in assay [8], in assay [9], in [10], in assay [11] and in assay [12] was “inactive” throughout.
As to `CC1CC(OC(=O)c2ccccc2O)CC(C)(C)C1` (stereo not given), in assay [1], the Potency was 34.3 µM (active) and inactive. For the same compound, the Potency entry in assay [2], in assay [3], in assay [4], in [5], in assay [6] and in assay [8] was “inactive” each time. Further, the Potency entry in assay [9], in assay [10], in assay [11] and in assay [12] was “inactive” in each case. Further, the result in [14] was inactive.
In the case of `CC1=C(CC(=O)O)c2cc(F)ccc2/C1=C\c1ccc(S(C)=O)cc1` (stereo not given), the Potency entry in assay [1], in assay [2], in [3], in assay [4], in assay [5] and in assay [7] was “inactive” in each case. Besides, the Potency entry in assay [9] and in [10] was “inactive” throughout. Further, the compound was classed as inactive in [14], in assay [13], in assay [15] and in assay [16].
With `COC(=O)Nc1nc2ccc(Sc3ccccc3)cc2[nH]1`, the Potency entry in assay [1], in assay [2], in [3], in [6], in assay [7] and in assay [9] was “inactive” throughout. The Potency result in [10] and in assay [11] was “inactive” throughout. Further, the compound was called inactive in [13]. Besides, the Potency in [4] was 26.6 µM (active); in assay [5], 54.5 µM (active) and inactive.
Turning to `OCC1CCCO1` (stereo not given), the Potency result in [1], in [2], in [3], in [4], in assay [5] and in assay [6] was “inactive” in each case. Further, the Potency result in [7], in assay [9], in assay [10], in assay [11] and in assay [12] was “inactive” each time. Also, the result in [13] was inactive.
Turning to `NC(=O)NNc1ccccc1`, the Potency entry in assay [1], in assay [2], in assay [3], in assay [4], in assay [5] and in assay [7] was “inactive” each time. In addition, the Potency result in [8], in [9], in assay [10], in assay [11] and in [12] was “inactive” each time. In assay [13], the call was inactive.
On to `C=C(C)C(=O)OCCCCCC`, for which the Potency result in [1], in assay [2], in assay [3], in assay [4], in [6] and in assay [7] was “inactive” throughout. Also, the Potency entry in assay [8], in [9], in [10], in [11] and in assay [12] was “inactive” in each case. Further, the result in assay [14] and in assay [13] was inactive.
